From PubChem BioAssay (NCI)
The panel holds about 83,000 compounds, 20% with a hit somewhere; the sample as a whole holds those more often.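 Each cell line was grown in a 96-well plate and treated with one concentration of compound for 48 hours. Values below 10 were considered active.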 A number with no mark means an inactive call. The source made the active and inactive calls.

Test system: SK-MEL-28 melanoma
Assay: NCI-60 one-dose screen, 48 h (100 = growth as untreated, 0 = no growth, -100 = all killed)
Details: 10 µM unless noted

Question: For `COc1ccccc1/C=C/C1=C(C)CCC(c2ccccc2OC)C1C` (stereo not given), which growth is on record?
Answer: 49.8%

Question: Which growth does the source give for `COc1cc(OCc2cccc(-c3ccc4c(c3)OCCO4)c2C)cc(OC)c1C=O` here?
Answer: 67.1%

Question: For `COc1ccccc1-c1nc2ccc3[nH]ncc3c2c2c1CCCC2`, which growth is on record?
Answer: 89.2%

Question: How did the growth turn out when `CC(=O)OCCOc1cc(Cl)c(Cl)cc1Cl` was run?
Answer: 113%

Question: For `CC1(C)CC(=O)C2=C(C1)OC(C(=O)c1ccccc1)C2c1cccc(Oc2ccccc2)c1` (stereo not given), which growth is on record?
Answer: 74.4%

Question: How did the growth turn out when `CC1OC(C(=O)N2CCN(CCO)CC2)CC1COC1CCCCC1` (stereo not given) was run?
Answer: 106% [50 µM]

Question: `COc1ccccc1NC(=O)n1c(=O)cc(C)c2ccc(O)cc21` was tested. Which growth did it give?
Answer: 113%

Question: For `COc1ccc2c(c1)C(c1c[nH]c3ccccc13)(c1c[nH]c3ccccc13)CCO2`, which growth is on record?
Answer: 54.2%

Question: `CC(C)(C)n1cc(-c2ccnc(NCCNS(=O)(=O)c3cccc4ccccc34)c2)c(-c2cccc(O)c2)n1` was tested. Which growth did it give?
Answer: 83.4%

Question: For `COc1cc(C2=Nc3c(N)nc(N)nc3NC(c3cccc(Nc4ccnc5cc(C(F)(F)F)ccc45)c3)C2)cc(OC)c1OC` (stereo not given), which growth is on record?
Answer: 101%

Question: How did the growth turn out when `Nc1nc(=O)n([C@H]2CC=C(CO)O2)cc1F` was run?
Answer: 105%

Question: Which growth does the source give for `CS(=O)(=O)c1ccc(/C(=N/NC(N)=S)c2ccc(F)cc2)cc1` here?
Answer: 114%

Question: With `O=c1n(C2OC(CO)C(O)C2O)ccc2nccn12` (stereo not given) as the compound, how does the growth read?
Answer: 113%

Question: For `Cc1c(N2CCCCC2)[nH]c2ccccc12`, which growth is on record?
Answer: 133%

Question: For `O=C1CCc2c(sc3[nH]c(=S)n(-c4cc(C(F)(F)F)cc(C(F)(F)F)c4)c(=O)c23)C1`, which growth is on record?
Answer: -16.8% (active)

Question: `Nc1nc(N)c2c(n1)NC(c1ccc3c(c1)OCO3)CC(c1cccc(Nc3ccncc3)c1)=N2` (stereo not given) was tested. Which growth did it give?
Answer: 108%

Question: For `CCCCCCCC/C=C\CCCCCCCCOc1ccc(CC(=O)NCC[N+]2(C)CCCC2)cc1`, which growth is on record?
Answer: 95.9%

Question: For `Cn1cc(-c2csc(-c3cn(CCO)c4ccc(F)cc34)n2)c2cccnc21`, which growth is on record?
Answer: 74.4%

Question: With `CCOC(=O)C1=CCC(n2cc(F)c(=O)[nH]c2=O)O1` (stereo not given) as the compound, how does the growth read?
Answer: 114%

Question: `CC1(C)CC[C@]2(CO)CC[C@]3(C)C(=CC[C@@H]4[C@@]5(C)CCNCC(C)(C)[C@@H]5CC[C@]43C)[C@@H]2C1` was tested. Which growth did it give?
Answer: -29% (active)

Question: `O=C(CN1C(=O)NC2NC(=O)NC21)N/N=C/c1cccc([N+](=O)[O-])c1` (stereo not given) was tested. Which growth did it give?
Answer: 111%

Question: Which growth does the source give for `[2H]C([2H])([2H])Oc1ccc(/C=C/C(=O)/C=C(O)/C=C/c2ccc(OC([2H])([2H])[2H])c(OC([2H])([2H])[2H])c2)cc1OC([2H])([2H])[2H]` here?
Answer: 87.4%

Question: `Cc1nn(C)c2ncnc(Nc3ccccc3Br)c12` was tested. Which growth did it give?
Answer: 102%

Question: For `COc1cc(NC(=O)c2cncnc2Nc2ccc3c(ccn3Cc3cccc(F)c3)c2)cc(OC)c1`, which growth is on record?
Answer: 59.6%

Question: With `C=C1CC[C@@H]2[C@](C)(COC(C)=O)[C@H](OC(C)=O)CC[C@@]2(C)[C@@H]1CC(Nc1ccc(S(=O)(=O)Nc2nccc(C)n2)cc1)C1=CCOC1=O` (stereo not given in full) as the compound, how does the growth read?
Answer: -7.05% (active)

Question: `Cc1nc2c(c(-c3ccccc3)n1)Cc1c(ccc3ccccc13)O2` was tested. Which growth did it give?
Answer: 107%

Question: With `CCCc1cc(CCC)n2nc(N)nc2n1` as the compound, how does the growth read?
Answer: 105%

Question: `Clc1ccc(C2=Nn3c(nnc3-c3cc(Cl)cc(Cl)c3Cl)SC2)cc1` was tested. Which growth did it give?
Answer: 62.1%

Question: `CCN(CC)CCN1C(=O)c2c(c(C)c3c(oc4cc(OC)ccc43)c2C)C1=O` was tested. Which growth did it give?
Answer: 76.1%

Question: `O=C1c2cccnc2C(=O)c2c1c(C(=O)OCCCN1CCOCC1)c1ccccn21` was tested. Which growth did it give?
Answer: 37.7%

Question: Which growth does the source give for `CCCCN(CCC#N)C(N)=O` here?
Answer: 102%

Question: How did the growth turn out when `O=C(OCC(O)(CO)C(=O)NC12CC3CC(CC(C3)C1)C2)c1ccc(Cl)cc1` (stereo not given) was run?
Answer: 113%

Question: `CC1(C)C2=C(C(=O)N1Cc1ccccc1)C(c1ccco1)N(C(=O)C1CCC1)CCN2` (stereo not given) was tested. Which growth did it give?
Answer: 115%

Question: For `CN1CC(c2ccccc2)C(C(=O)c2ccc(Br)cc2)C12C(=O)Nc1ccccc12` (stereo not given), which growth is on record?
Answer: 114%

Question: `Nc1ncc(-c2ccc3ncnc(N4CCc5cc(F)c(Cl)cc54)c3c2)cn1` was tested. Which growth did it give?
Answer: 65.1%

Question: Which growth does the source give for `CCCCCN(CCCCC)CC(O)c1c(Cl)ccc2ccccc12` (stereo not given) here?
Answer: 97.3%

Question: `CNC(=O)c1cc(Oc2ccc3nc(NC(=O)NC(C)C)sc3c2)ccn1` was tested. Which growth did it give?
Answer: 85.8%

Question: Which growth does the source give for `Nc1ccc(Cl)c2c(=O)c3ccccc3[nH]c12` here?
Answer: 113%

Question: Which growth does the source give for `CNC(=O)c1cc(Oc2cccc3nc(NC(=O)Nc4ccc(F)cc4F)ccc23)ccn1` here?
Answer: 30.8%

Question: With `N#Cc1c(-c2ccc(F)cc2)cc(-c2cccc(Cl)c2)[nH]c1=O` as the compound, how does the growth read?
Answer: 83.9%
